Screens: PubChem, National Center for Advancing Translational Sciences (NCATS)
A selection: hits, their analogues and other compounds. The true share with any hit is near 20%.
Pf growth 48h: P. falciparum growth inhibition at 48 hours (one generation) | P. falciparum luciferase growth in erythrocytes, 48 h | Potency, µM (titrated, usually from 28.7 µM), inactives show at the highest dose activity change, negative = inhibition, most hits filed as inhibitors | 5.9% of 310,000 active | AID 504832; note: potency is the fitted concentration of half-maximal effect; % is set by controls: 0 for no effect and ±100 for the full control effect
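Here the parasites carry a stable luciferase gene and grow inside erythrocytes in Albumax-based RPMI medium with compound for one erythrocytic cycle. Activity is scored as loss of luminescent signal.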
Pf growth 96h: inhibits malaria parasite growth, 96 h; P. falciparum luciferase reporter growth, 96 h; Potency, µM (highest dose often 28.7 µM), inactives show top-dose activity change, negative = inhibition, hits mostly inhibitors; 6.9% of 320,000 active; AID 504834; note: potency is the fitted concentration of half-maximal effect; % is set by controls: 0 for no effect and ±100 for the full control effect
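96 h incubation, 37 C, 5% CO2, of luciferase-reporter P. falciparum-infected RBCs (2% hematocrit, 0.05% parasitemia final) with test compounds; endpoint luminescence.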
Shiga toxin inh: blocks Shiga toxin action in Vero cells; Vero cells, Shiga toxin protein synthesis inhibition reporter; 9.2% of 290,000 active; inhibition, % at 38.7 µM; in the data active = inhibition mostly above about 28%, no sharp cut-off; inactive = mostly below about 43%; note: 0% is about no effect
CHX counter: affects cycloheximide protein synthesis inhibition readout, counter-screen. cell reporter, cycloheximide protein synthesis inhibition counterscreen. max response, %. 12% of 300,000 active; in the data active = max response mostly above about 13%, no sharp cut-off; inactive = mostly below about 14%; note: read at 38.3 µM for the half of the compounds with a filed dose; 0% is about no effect
HCMV antiviral: inhibitors of human cytomegalovirus. HFF cells, HCMV-luciferase reporter, 72 h; hits give low values. activity change, negative = inhibition, % at 57.5 µM. 4.5% of 410,000 active; in the data active = activity change below about -60%; inconclusive = no clear call, values can overlap the other calls; inactive = above about -39%; note: % is set by controls: 0 for no effect and ±100 for the full control effect
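Human foreskin fibroblasts infected with luciferase-reporter HCMV at MOI 1 PFU/cell, compounds at two doses. Luciferase measured 72 h post infection; normalized to buffer-only basal and Salinomycin (10uM) controls.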
* hit, by the source's call; [ ] = dose if it differs, or a comment. Unless noted, calls come from the whole dose curve; as a rule, active = well fitted inhibition curve with a large enough effect; inconclusive = small, poorly fitted or top-dose-only effect, or another doubt; inactive = no such curve, though single readings can be large or run the other way.

Screening COc1ccc2c(c1)CCc1c(C(=O)NCc3ccc(Cl)cc3)noc1-2 returned Shiga toxin inh -16.5, CHX counter -0.4 and HCMV antiviral 18.8.
For N/C(=N\OC(=O)CSc1ccccc1)c1ccc([N+](=O)[O-])cc1 the results were Pf growth 48h 125.3%, Pf growth 96h 0.0%, Shiga toxin inh 67.3*, CHX counter 46.3* and HCMV antiviral 29.5.
For O=C(CCCCn1c(=O)c2ccccc2n(Cc2cccc(Cl)c2)c1=O)NCc1ccc2c(c1)OCO2 the results were HCMV antiviral -2.1.
O=C(c1cc(-c2cccc(O)c2)on1)N1CCN(C(c2ccccc2)c2ccccc2)CC1 was read as Pf growth 48h 1.85µM*, Pf growth 96h inconclusive, Shiga toxin inh -8.9, CHX counter -2.5 and HCMV antiviral -27.1.
For CCc1ccc(C2NC(=O)c3[nH]nc(-c4cccc(OC)c4)c32)cc1 (stereo unspecified) the results were HCMV antiviral 27.2.
For CCn1c(-c2ccc(C(C)(C)C)cc2)n[nH]c1=S the results were Pf growth 48h 25.9%, Pf growth 96h -18.3%[5.75 µM], Shiga toxin inh 8.5, CHX counter 1.4 and HCMV antiviral 14.3.
Screening CC(=O)Nc1ccc(C2C(=O)c3ccccc3C2=O)cc1 returned Pf growth 48h 67.4%, Pf growth 96h 49.7%, Shiga toxin inh 68.1*, CHX counter 23.7* and HCMV antiviral 140.4.
Cc1ccc(N(CC(=O)NCCSc2ccccc2)S(=O)(=O)c2ccc(F)cc2)cc1 was read as HCMV antiviral -64.9*.
`CCOC(=O)N1CCN(Cc2nc3c(c(=O)n(C)c(=O)n3C)n2Cc2cccc(C)c2)CC1` gave Pf growth 96h inconclusive, Shiga toxin inh -5.3, CHX counter -1.9 and HCMV antiviral 20.7.
COc1ccc(C(c2nnnn2C(C)(C)C)N2CCN(c3nc4ccccc4s3)CC2)cc1OC (stereo unspecified) was read as Pf growth 48h 5.22µM*, Pf growth 96h inconclusive, Shiga toxin inh 39.9, CHX counter 14.6 and HCMV antiviral 30.3.
CCc1ccc(NC(=O)Nn2cnnc2)cc1 was read as Pf growth 48h 4.2%, Pf growth 96h 24.1%, Shiga toxin inh 24.1, CHX counter 17.4* and HCMV antiviral 18.0.
Screening Cc1ccc(N2CC(C(=O)OCc3ccc([N+](=O)[O-])cc3)CC2=O)cc1 (stereo unspecified) returned Pf growth 96h 0.5%, Shiga toxin inh 5.6, CHX counter 5.1 and HCMV antiviral -25.7.
For CCOc1ccc(-c2c(=O)n(OCC)c3ccccc3[n+]2[O-])cc1 the results were Pf growth 96h 51.5%, Shiga toxin inh 25.5, CHX counter 23.5* and HCMV antiviral -9.8.
Screening CCOc1ccc(C(=O)Nc2ccc(-c3nc4ccccc4s3)c(C)c2)cc1OCC returned HCMV antiviral 69.6.
O=C(CC(=O)c1ccncc1)c1ccccc1 was read as HCMV antiviral 13.5.
Screening COc1cccc(CNC(=O)CCC(=O)N2CC(C)Oc3ccccc32)c1OC (stereo unspecified) returned Pf growth 48h 16.8%, Pf growth 96h 5.22µM*, Shiga toxin inh -3.7, CHX counter 1.5 and HCMV antiviral 8.9.
`Cc1ccc(Cc2c(-c3cccc(Br)c3)nc3c(Cl)cc(C(F)(F)F)cn23)cc1` gave HCMV antiviral 3.7.
CCn1cc(CNC(=O)c2ccc3nc(Cc4ccc(OC)cc4)oc3c2)cn1 was read as Pf growth 48h -9.4%, Pf growth 96h inconclusive, Shiga toxin inh 14.9, CHX counter 19.8* and HCMV antiviral -65.3*.
For N#CCSc1ccccc1NC(=O)COC(=O)CCNC(=O)c1ccc([N+](=O)[O-])cc1 the results were Pf growth 48h 12.8%, Pf growth 96h 3.0% and HCMV antiviral 26.8.
CC1CCC(NC(=O)c2ccc(/C=C3\Oc4ccccc4N(C)C3=O)cc2)CC1 (stereo unspecified) was read as Pf growth 48h 16.0%, Pf growth 96h 16.1%, Shiga toxin inh 41.9 and CHX counter 25.0*.
